This passage reports percent of DMSO control GFP and GFP response vs DMSO results from PubChem BioAssay.

Several values for one entry are separate records, joined by “and”; a condition that tells them apart may be missing. Equal values may be shown once. Records with an inconclusive call do not appear. Unmarked numbers belong to inactive results. Activity calls are given as the source filed them.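 Rule for the calls, unless noted: active = GFP response, as percent of the DMSO control, above the screen-wide mean plus 3 SD, about 139; inconclusive = no response measured because the compound's own fluorescence interfered; inactive = the rest.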

A short description of the first test: yeast TOR pathway RPL19A-GFP modulators, primary screen, cell-based, S. cerevisiae, multiplex flow cytometry (AID 1862; in the data active = percent of DMSO control GFP below about 86%;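 note: lower values mimic rapamycin by blocking the RPL19A rise seen in DMSO cells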). Conditions: S. cerevisiae RPL19A-GFP strain, flow cytometry fluorescence, 3 h; at 10 µM; stronger effect = lower value. On the technique in general: Flow cytometry measures light scatter and fluorescence of single cells or particles in a stream.
Regarding `S=C(NCCOCCOCCNC(=S)Nc1ccccc1)Nc1ccccc1`, the percent of DMSO control GFP was 98.6%.
As for `Cc1ccc(CN2CCN(Cc3cn[nH]c3C3CCCCC3)CC2CCO)cc1` (stereo not drawn), the percent of DMSO control GFP was 102%.
Regarding `OCCC1CN(Cc2ccccc2-c2ccco2)CCN1C1CCCC1` (stereo not drawn), the percent of DMSO control GFP is 99%.
Consider `COc1ccc2oc(-c3ccco3)cc(=O)c2c1`, for which the percent of DMSO control GFP was 103%.
The same measure, in the same setting: the result for `Nc1nc2c(nc(SCc3ccccc3Br)n2C2OC(CO)C(O)C2O)c(=O)[nH]1` (stereo not drawn) reads 102%.
For the molecule `O=C(CCC(=O)NCCO)NCCO`, the percent of DMSO control GFP was 101%.
Still for that read-out and setting: the result for `Cc1cc(=O)[nH]c(=S)[nH]1` reads 97%.
Same read-out and setting: the result for `CN(C)C(=O)Oc1cccc([N+](C)(C)C)c1` reads 95.7% and 98.8%; that for `COc1cc(/C=C/C(=O)O)cc(S(=O)(=O)NCCCO)c1OC`, 97.3%; that for `COC(=O)c1sccc1NC(=O)Nc1ccccc1F`, 100%.
For the molecule `CC1(C)C(=O)OC(/C=C\c2ccccc2)C(C)(C)C1=O` (stereo not drawn), the percent of DMSO control GFP is 98.4%.
Turning to `O=C(/C=C/c1ccc(F)cc1)NC(=S)N1CCCCC1c1cccnc1` (stereo not drawn), the percent of DMSO control GFP was 103%.
As for `COc1cc2c(cc1OC)C1(CCCC1)CNC2c1cccc([N+](=O)[O-])c1` (stereo not drawn), the percent of DMSO control GFP is 99.3%.
Take `O=C(NCCO)c1ccc(Cl)c(Cl)c1`: the percent of DMSO control GFP was 103%.
The same measure, in the same setting: the result for `N#C/C(=C\c1ccc(O)c(O)c1)C(=O)NCCCc1ccccc1` reads 102%; that for `CSCC[C@H](NC(=O)OC(C)(C)C)C(=O)N1CCC(C(=O)N[C@@H](C)C(=O)O)CC1`, 99.6%.
For the molecule `Cc1cc(-c2nn(-c3ccccc3F)cc2CN2CCCC(O)C2)c(C)s1` (stereo not drawn), the percent of DMSO control GFP was 97.6%.
Same read-out and setting: next, `COCCCNc1nc2c([nH]1)c(=O)[nH]c(=O)n2C`: 104%; `CC(C)Oc1ccc2c(=O)c(-c3ccccc3)coc2c1`: 86.5%; `O=C(Nc1cccc(Oc2c(F)c(F)c(F)c(F)c2F)c1)N1C[C@@H]2C[C@@H](C1)c1cccc(=O)n1C2`: 100%.
Still for that read-out and setting: next, `CCCCC[C@H](O)/C=C/C1=C(CCCCCCC(=O)O)C(=O)CC1`: 105%; `CC(=O)OC[C@H]1O[C@@H](Sc2cccc3cccnc23)[C@H](OC(C)=O)[C@@H](OC(C)=O)[C@H]1OC(C)=O`: 98.9%; `COc1cc(OC)cc(C(C)=O)c1`: 96%.
On to `Nc1ccc2nc(Cc3ccccc3)[nH]c2c1`, for which the percent of DMSO control GFP was 90.2%.
The same measure, in the same setting: the result for `COc1ccc2c(c1)[N+](C)(C)C(C)(C)C=C2C` reads 105%; that for `COc1ccc(CCN(C)Cc2nc(Cc3ccc(OC)c(OC)c3)no2)cc1OC`, 100%.
Same read-out and setting: the result for `N=c1c[n+](N2CCOCC2)[n-]o1` reads 102%; that for `CCCc1cc(=O)[nH]c(=S)[nH]1`, 99.1%; that for `COC(=O)c1ccccc1NC(=O)c1ccc(COc2ccc3c(c2)CCC3)cc1`, 99.6%.
The same measure, in the same setting: the result for `CC1(C)Cc2ccccc2-c2nc(-c3ccccc3)oc(=O)c21` reads 102%; that for `Cc1cc(=O)oc2c(CN(C)Cc3ccccc3)c(O)ccc12`, 100%.
With `CC1=NN(c2ccccc2)C(=O)C1`, the percent of DMSO control GFP is 108%.
Still for that read-out and setting: next, `CCOc1ccc2ccccc2c1C(=O)N[C@@H]1C(=O)N2[C@@H]1SC(C)(C)[C@@H]2C(=O)O`: 101%; `O=C1CC2(CCCC2)CC(=O)N1CCCCN1CCN(c2ncccn2)CC1`: 102%; `Cc1ccc(C2=NOC(=O)/C2=C\C=C\c2ccccc2)cc1`: 107%.
Still for that read-out and setting: next, `COc1ccc2c3c([nH]c2c1)C1(NCC3)C(=O)Nc2ccccc21` (stereo not drawn): 95.4%; `CC1(C)S[C@@H]2[C@H](NC(=O)Cc3ccccc3)C(=O)N2[C@H]1C(=O)O`: 105%; `COc1cc2cc(C(=O)O)[nH]c2c(OC)c1OC`: 102%.
For the molecule `Clc1cc(-c2ccc(/C=N/n3cnnc3)o2)ccc1Br`, the percent of DMSO control GFP was 100%.

A further test can be described thus: modulators of MEP2-GFP levels in yeast, primary screen, S. cerevisiae, multiplex flow cytometry (AID 1867).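 Note: median GFP channel fluorescence of barcode-gated MEP2-GFP cells measured by flow cytometry.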 The note with it: S. cerevisiae MEP2-GFP strain, 3 h, at 10 µM, stronger effect = higher value, 100% means same as DMSO wells.
Consider `S=C(NCCOCCOCCNC(=S)Nc1ccccc1)Nc1ccccc1`, for which the GFP response vs DMSO was 103%.
For `Cc1ccc(CN2CCN(Cc3cn[nH]c3C3CCCCC3)CC2CCO)cc1` (stereo not drawn), the GFP response vs DMSO was 103%.
For `OCCC1CN(Cc2ccccc2-c2ccco2)CCN1C1CCCC1` (stereo not drawn), the GFP response vs DMSO was 97.6%.
Same read-out and setting: next, `COc1ccc2oc(-c3ccco3)cc(=O)c2c1`: 92.4%.
Still for that read-out and setting: next, `Nc1nc2c(nc(SCc3ccccc3Br)n2C2OC(CO)C(O)C2O)c(=O)[nH]1` (stereo not drawn): 97.4%; `O=C(CCC(=O)NCCO)NCCO`: 104%.
With `Cc1cc(=O)[nH]c(=S)[nH]1`, the GFP response vs DMSO is 109%.
Turning to `CN(C)C(=O)Oc1cccc([N+](C)(C)C)c1`, the GFP response vs DMSO is 104% and 109%.
Regarding `COc1cc(/C=C/C(=O)O)cc(S(=O)(=O)NCCCO)c1OC`, the GFP response vs DMSO was 98.5%.
As to `COC(=O)c1sccc1NC(=O)Nc1ccccc1F`, the GFP response vs DMSO was 103%.
Take `CC1(C)C(=O)OC(/C=C\c2ccccc2)C(C)(C)C1=O` (stereo not drawn): the GFP response vs DMSO was 101%.
On to `O=C(/C=C/c1ccc(F)cc1)NC(=S)N1CCCCC1c1cccnc1` (stereo not drawn), for which the GFP response vs DMSO is 106%.
Turning to `COc1cc2c(cc1OC)C1(CCCC1)CNC2c1cccc([N+](=O)[O-])c1` (stereo not drawn), the GFP response vs DMSO is 103%.
Consider `O=C(NCCO)c1ccc(Cl)c(Cl)c1`, for which the GFP response vs DMSO is 104%.
Same read-out and setting: next, `N#C/C(=C\c1ccc(O)c(O)c1)C(=O)NCCCc1ccccc1`: 101%; `CSCC[C@H](NC(=O)OC(C)(C)C)C(=O)N1CCC(C(=O)N[C@@H](C)C(=O)O)CC1`: 105%; `Cc1cc(-c2nn(-c3ccccc3F)cc2CN2CCCC(O)C2)c(C)s1` (stereo not drawn): 101%.
For `COCCCNc1nc2c([nH]1)c(=O)[nH]c(=O)n2C`, the GFP response vs DMSO was 99.6%.
`CC(C)Oc1ccc2c(=O)c(-c3ccccc3)coc2c1`: the GFP response vs DMSO was 101%.
Same read-out and setting: next, `O=C(Nc1cccc(Oc2c(F)c(F)c(F)c(F)c2F)c1)N1C[C@@H]2C[C@@H](C1)c1cccc(=O)n1C2`: 101%.
As for `CCCCC[C@H](O)/C=C/C1=C(CCCCCCC(=O)O)C(=O)CC1`, the GFP response vs DMSO is 106%.
Still for that read-out and setting: next, `CC(=O)OC[C@H]1O[C@@H](Sc2cccc3cccnc23)[C@H](OC(C)=O)[C@@H](OC(C)=O)[C@H]1OC(C)=O`: 99.6%; `COc1cc(OC)cc(C(C)=O)c1`: 91.8%.
Same read-out and setting: next, `Nc1ccc2nc(Cc3ccccc3)[nH]c2c1`: 150% (active).
As to `COc1ccc2c(c1)[N+](C)(C)C(C)(C)C=C2C`, the GFP response vs DMSO was 96.2%.
Same read-out and setting: next, `COc1ccc(CCN(C)Cc2nc(Cc3ccc(OC)c(OC)c3)no2)cc1OC`: 105%.
Still for that read-out and setting: the result for `N=c1c[n+](N2CCOCC2)[n-]o1` reads 106%.
Same read-out and setting: next, `CCCc1cc(=O)[nH]c(=S)[nH]1`: 101%; `COC(=O)c1ccccc1NC(=O)c1ccc(COc2ccc3c(c2)CCC3)cc1`: 99.3%; `CC1(C)Cc2ccccc2-c2nc(-c3ccccc3)oc(=O)c21`: 94.7%.
Take `Cc1cc(=O)oc2c(CN(C)Cc3ccccc3)c(O)ccc12`: the GFP response vs DMSO is 106%.
The same measure, in the same setting: next, `CC1=NN(c2ccccc2)C(=O)C1`: 106%; `CCOc1ccc2ccccc2c1C(=O)N[C@@H]1C(=O)N2[C@@H]1SC(C)(C)[C@@H]2C(=O)O`: 112%.
Turning to `O=C1CC2(CCCC2)CC(=O)N1CCCCN1CCN(c2ncccn2)CC1`, the GFP response vs DMSO was 104%.
On the same count and under the same terms, next, `Cc1ccc(C2=NOC(=O)/C2=C\C=C\c2ccccc2)cc1`: 101%; `COc1ccc2c3c([nH]c2c1)C1(NCC3)C(=O)Nc2ccccc21` (stereo not drawn): 105%.
Same read-out and setting: the result for `CC1(C)S[C@@H]2[C@H](NC(=O)Cc3ccccc3)C(=O)N2[C@H]1C(=O)O` reads 102%; that for `COc1cc2cc(C(=O)O)[nH]c2c(OC)c1OC`, 106%; that for `Clc1cc(-c2ccc(/C=N/n3cnnc3)o2)ccc1Br`, 103%.
